ssDAF-12 act: activates DAF-12 receptor from parasite S. stercoralis | activation, % at 6.8 µM | HEK293 ssDAF-12/GRIP1 lit1-tk-luc reporter, luminescence; % of 3 µM dafachronic acid response | 370,000 compounds, 1% hits;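 active means activation above the mean over all tested compounds plus 3 SD, cut at about 0.9% in these data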;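 further: 0% = DMSO-only wells and 100% = 3 µM delta7-dafachronic acid wells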
DAX1 inh-1: DAX1 (NR0B1) inhibition, primary screen | inhibition, % at 6.8 µM | AID 652010 | HEK293T StAR-luciferase reporter, SF-1/DAX-1 repression relief | 370,000 compounds, 1.1% hits;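 active means inhibition above the mean over all tested compounds plus 3 SD, cut at about 3.6% in these data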;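 further: 0% = DAX-1 cells with DMSO and 100% = cells lacking DAX-1 with DMSO; higher inhibition means more luminescence from relief of DAX-1 repression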
hcDAF-12 act: H. contortus DAF-12 activation, primary screen | HEK293 hcDAF-12 lit1-tk-luc reporter, luminescence; 0% DMSO, 100% Δ7-dafachronic acid | activation, % at 6.8 µM | 370,000 compounds, 1.4% hits | AID 652067;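 active means activation above the mean of all tested compounds plus 3 SD, cut at about 5.5% in these data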;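 further: 100% = response to 3 µM Δ7-dafachronic acid high control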
DAX1 inh-2: inhibits human nuclear receptor DAX1; P51843; inhibition, % at 6.75 µM; HEK293 Gal4-DAX1 luciferase reporter, luminescence; 340,000 compounds, 0.99% hits;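 active means inhibition above the mean over all tested compounds plus 3 SD, cut at about 4.2% in these data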;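 further: 0% = DAX1-transfected cells with DMSO and 100% = empty-vector control cells with DMSO; inhibition shows as a rise in luminescence from relieved DAX1 repression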
Target sequence (P51843 207-470 limits assumed): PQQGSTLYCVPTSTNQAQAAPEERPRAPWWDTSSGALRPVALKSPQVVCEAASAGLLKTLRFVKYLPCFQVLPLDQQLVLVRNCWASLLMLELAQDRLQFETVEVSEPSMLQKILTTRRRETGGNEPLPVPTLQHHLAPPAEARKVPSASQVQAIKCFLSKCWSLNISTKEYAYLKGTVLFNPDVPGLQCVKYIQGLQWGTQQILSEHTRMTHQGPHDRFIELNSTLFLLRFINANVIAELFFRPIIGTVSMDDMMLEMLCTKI
hgDAF12 agonist: hgDAF-12 agonism, primary luciferase screen | HEK293 GAL4-hgDAF12 UAS-luciferase reporter, agonist luminescence; normalized to butyrate control | activation, % at 6.8 µM | 370,000 compounds, 1.8% hits | AID 687014;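 active means activation above a cutoff set at the mean of all screened compounds plus 3 SD, cut at about 10% in these data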;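 further: 0% = DMSO wells and 100% = sodium butyrate wells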
DAX1 inh confirm: confirmation of human DAX1 (NR0B1) inhibitors; shares compounds with DAX1 inh-1; HEK293T StAR-promoter luciferase reporter, SF-1/DAX-1 repression; inhibition, % at 6.8 µM; 2,400 compounds, 87% hits; AID 652134;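 active means inhibition above the average of every tested compound plus 3 SD, cut at about 3.8% in these data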;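 further: 0% = DAX-1 cells with DMSO and 100% = no DAX-1 control cells with DMSO; active compounds raise luminescence by relieving repression of the StAR reporter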
SF1 mutant ctr: counter-screen for DAX1 inhibitors: nonselective inhibitors with SF-1 AF2 mutant; shares compounds with DAX1 inh-1; HEK293 StAR-luciferase, luminescence; inhibition, % at 6.8 µM; 2,400 compounds, 78% hits;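 active means inhibition above the mean of all tested compounds plus 3 SD, cut at about 3% in these data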;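 further: 0% = DAX-1 transfected cells with DMSO and 100% = cells without DAX-1 with DMSO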
LXR ag: activates human LXR-beta, counter-screen for hcDAF-12 agonists; HEK293 Gal4-LXR tk-luc reporter, luminescence, 24 h; normalized: DMSO 0%, positive control 100%; 3,400 tested, under 10 active; shares compounds with hcDAF-12 act; AID 743027; activation, % at 6.8 µM;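 active means mean percent activation of the reporter above a cutoff set as the average over tested compounds plus their standard deviation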
Target sequence (P55055 whole entry, looked up, the tested form may be a part): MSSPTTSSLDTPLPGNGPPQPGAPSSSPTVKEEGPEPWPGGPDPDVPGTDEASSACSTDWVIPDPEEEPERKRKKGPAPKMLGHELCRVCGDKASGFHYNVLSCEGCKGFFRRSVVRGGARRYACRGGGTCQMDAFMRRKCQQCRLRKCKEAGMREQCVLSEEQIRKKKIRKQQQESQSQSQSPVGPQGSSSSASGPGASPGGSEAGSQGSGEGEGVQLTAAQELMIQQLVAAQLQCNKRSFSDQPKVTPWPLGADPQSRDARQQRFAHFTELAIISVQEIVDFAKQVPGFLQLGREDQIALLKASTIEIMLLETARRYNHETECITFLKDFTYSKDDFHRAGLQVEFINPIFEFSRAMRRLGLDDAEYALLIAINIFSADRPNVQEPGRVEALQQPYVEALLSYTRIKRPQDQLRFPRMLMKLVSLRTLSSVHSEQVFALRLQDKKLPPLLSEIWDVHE
hcDAF12 conf: confirmation of H. contortus DAF-12 agonists. shares compounds with hcDAF-12 act. activation, % at 6.8 µM. 3,400 compounds, 61% hits. HEK293 hcDAF-12 lit1-tk-luc reporter, luminescence; % of Δ7-dafachronic acid response;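 active means mean activation across triplicate tests above the threshold derived from the earlier primary screen, cut at about 5.5% in these data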;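 further: 0% = DMSO only wells and 100% = 3 µM Δ7-dafachronic acid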
hgDAF12 ag: confirmation of H. glycines DAF-12 agonists | 3,300 compounds, 80% hits | HEK293 GAL4-hgDAF12 luciferase reporter, agonist mode; percent of butyrate response | activation, % at 6.8 µM | shares compounds with hgDAF12 agonist;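 active means mean activation over triplicate wells above the hit cutoff derived from the earlier primary screen, cut at about 11% in these data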;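 further: 0% = DMSO low control and 100% = 2 mM sodium butyrate high control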
LXRb DAF12 ctr: counter-screen for DAF-12 agonists: agonists of human LXR-beta. 3,300 tested, under 10 active. shares compounds with hgDAF12 agonist. HEK293 Gal4-LXR luciferase reporter, 24 h. activation, % at 6.8 µM;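 active means mean activation of the triplicate above a set limit carried over from the primary screen, none filed active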
* marks the source's active call; other numbers are inactive results; x = no result shown. This is a sample that favours compounds with a hit; in the whole collection about 4.1% have one here.

SMILES	ssDAF-12 act	DAX1 inh-1	hcDAF-12 act	DAX1 inh-2	hgDAF12 agonist	DAX1 inh confirm	SF1 mutant ctr	LXR ag	hcDAF12 conf	hgDAF12 ag	LXRb DAF12 ctr
COc1ccc(-c2ccc(SCc3ccccn3)nn2)cc1OC	-0.2	0.0	0.2	-1.7	1.3	x	x	x	x	x	x
O=C(NNC(=O)c1cc2ccccc2o1)c1ccc(F)cc1	-0.3	2.6	1.8	0.6	0.3	x	x	x	x	x	x
COc1cccc(-c2nnc(SCC(=O)Nc3ccc(Oc4ccccc4)cc3)n2Cc2ccco2)c1	-1.5	-0.4	-4.0	x	-0.8	x	x	x	x	x	x
Cc1ccc(NC(=O)c2ccccn2)c(Br)c1	3.1*	8.5*	9.9*	6.4*	18.9*	15.4*	11.8*	1.4	7.9*	17.9*	0.9
O=C(Cc1ccccc1)NCC1COc2ccccc2O1 (centres undefined)	-1.4	0.2	1.2	0.9	-0.7	x	x	x	x	x	x
COc1ccc2oc(C(=O)Nc3nccs3)c(C)c2c1	0.5	12.2*	8.2*	2.4	18.2*	11.0*	7.7*	1.5	10.1*	22.9*	1.2
COc1cc(SC)ccc1C(=O)Nc1nccs1	1.3*	4.7*	11.5*	-0.7	17.0*	15.2*	5.6*	2.2	13.6*	16.6*	1.0
Cc1cccc(-c2cc(N)n(-c3ccccc3)n2)c1	-0.4	7.8*	2.7	3.1	17.6*	11.2*	6.8*	x	x	20.8*	1.1
O=C(NCCSc1ccccn1)c1ccc(Cl)cc1	0.4	4.5*	5.2	1.2	20.9*	10.2*	4.8*	x	x	16.3*	0.8
CNC(=S)N/N=C/c1c(C)nn(-c2ccccc2)c1Cl	-0.9	0.0	-0.2	-0.8	6.3	x	x	x	x	x	x
COc1cc(NC(=O)Cn2ccsc2=N)c(C)cc1[N+](=O)[O-]	-0.8	-2.3	1.3	0.7	5.5	x	x	x	x	x	x
O=C1C(=Cc2ccc(Cl)cc2)CCc2ccccc21	-0.8	7.4*	2.8	x	14.7*	7.4*	3.3*	x	x	3.3	0.7
S=c1nc(-c2ccccc2)oc2c1CCCC2	-0.4	1.5	3.9	2.2	3.5	x	x	x	x	x	x
O=C(O)c1cccnc1C(=O)N1CCc2c([nH]c3ccccc23)C1C(F)(F)F (centres undefined)	-1.2	-0.2	-0.4	x	-0.1	x	x	x	x	x	x
O=C(Nc1ccc(C(O)(C(F)(F)F)C(F)(F)F)cc1)c1ccc(Cl)c([N+](=O)[O-])c1	-1.1	-0.5	-2.3	-0.9	4.3	x	x	x	x	x	x
O=C(c1ccccc1)c1coc(-c2ccccc2)c1	0.7	7.5*	5.3	2.3	14.2*	14.4*	5.0*	x	x	20.6*	1.1
O=C(NCc1ccco1)c1ccc(-c2ccc(Cl)cc2)o1	-0.9	0.4	-1.1	-0.6	7.9	x	x	x	x	x	x
CN(CCO)C1CN(Cc2cn(Cc3ccccc3C(F)(F)F)nn2)S(=O)(=O)C1 (centres undefined)	-0.8	-1.0	-2.5	x	2.5	x	x	x	x	x	x
Cc1c(C(=O)Nc2ccccn2)oc2ccccc12	3.3*	4.7*	13.2*	2.7	14.0*	10.7*	5.8*	1.6	17.3*	22.6*	1.0
O=C(Nc1cc2c(cc1Cl)OCCCO2)c1ccc(F)cc1	-0.8	2.1	1.6	2.4	8.0	x	x	x	x	x	x
CCOC(=O)C1=CCN(S(=O)(=O)c2ccc(F)cc2)C1c1ccc(Cl)cc1 (centres undefined)	0.0	-0.5	-0.1	x	-0.5	x	x	x	x	x	x
O=C(NNCc1ccccc1)c1ccccn1	-0.3	7.8*	2.9	1.8	18.6*	9.2*	4.7*	x	x	14.2*	0.6
Cc1ccc(NC(=O)/C(Cl)=C\c2ccccc2)cc1	1.6*	6.5*	6.4*	-0.4	16.6*	18.1*	8.1*	x	x	20.5*	1.3
COCCCN=Cc1c(C)[nH]n(-c2ccc(Br)c(C)c2)c1=O	0.6	7.0*	7.6*	0.1	17.6*	16.0*	5.2*	1.7	11.2*	9.6	1.2
CCOc1ccc(-n2c(SCc3ccc(C#N)cc3)nnc2-c2ccco2)cc1	-1.2	-1.1	-2.0	x	0.2	x	x	x	x	x	x
SMILES	ssDAF-12 act	DAX1 inh-1	hcDAF-12 act	DAX1 inh-2	hgDAF12 agonist	DAX1 inh confirm	SF1 mutant ctr	LXR ag	hcDAF12 conf	hgDAF12 ag	LXRb DAF12 ctr
COc1ccc2nc(Nc3ccccc3)sc2c1	-0.2	7.3*	4.8	3.5	26.1*	11.6*	9.5*	x	x	13.9*	0.6
COc1ccc(OC)c(/C=C2\Oc3cc(OCC(=O)N4CCC[C@H]4C(=O)O)ccc3C2=O)c1	x	x	x	3.5	x	x	x	x	x	x	x
C=CCn1c(COc2ccccc2)nnc1SCC(=O)Nc1ccc(Oc2ccccc2)cc1	-1.3	0.2	-3.0	x	3.0	x	x	x	x	x	x
CN1CCN(c2nc(-c3cccnc3)nc3ccccc23)CC1	-0.7	-0.7	-2.9	1.5	3.4	x	x	x	x	x	x
COc1ccc(-c2cc(C(=O)Nc3ccc4c(c3)OCO4)no2)cc1	0.2	0.0	-1.8	0.5	-0.2	x	x	x	x	x	x
Nc1c(-c2ccccc2)cnc2c(-c3ccccc3)cnn12	1.3*	4.9*	11.2*	4.8*	19.7*	14.0*	3.6*	2.0	9.3*	11.0*	1.1
O=C(Nc1nc2ccccc2s1)NC1CCCCC1	-0.3	6.1*	6.1*	7.1*	17.8*	10.3*	6.0*	x	x	18.7*	1.0
N#Cc1cccnc1Nc1ccc(Cl)cc1	-0.3	-0.1	3.2	-1.5	0.4	x	x	x	x	x	x
C/C(=N\NC(=O)c1ccncc1)c1ccc(NC(=O)c2ccc(Cl)cc2)cc1	-0.5	7.5*	1.4	2.2	17.2*	3.1	2.9*	x	x	4.3	0.1
Cc1ccc(C(c2c(C)nn(-c3ccccc3)c2N)c2c(C)nn(-c3ccccc3)c2N)cc1	-0.6	0.3	-0.2	-0.6	3.0	x	x	x	x	x	x
O=C1N2CCc3ccccc3C2CS(=O)(=O)N1Cc1ccc(F)cc1 (centres undefined)	-0.6	-1.2	-3.0	x	-1.6	x	x	x	x	x	x

Source: PubChem (The Scripps Research Institute Molecular Screening Center)
